From PubChem BioAssay
Pf growth 96h: inhibits malaria parasite growth, 96 h; P. falciparum luciferase reporter growth, 96 h; actives 6.9% (n = 320,000); Potency, µM (doses to about 28.7 µM), usual class: inhibitors
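P. falciparum expressing integrated firefly luciferase, in erythrocytes at 2% hematocrit, 0.05% parasitemia, incubated with compounds 96 h at 37 C, 5% CO2. Growth inhibition read as loss of luminescence; two-generation exposure targets delayed-death apicoplast inhibitors.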
AMA1-RON2 inh: inhibitors of Plasmodium falciparum AMA1-RON2 interaction. AlphaScreen AMA1-biotinylated RON2 peptide binding. Potency, µM (top dose mostly 58.2 µM), actives largely listed as inhibitors. actives 0.2% (n = 360,000). AID 720542; note: nearly all actives have a fitted effect of over 45% in size
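AMA1 (3D7) with his tag at 25 nM final met compounds first, then biotinylated RON2 peptide at 25 nM; detection used donor plus acceptor beads, 10 µg/mL apiece, read by AlphaScreen after 30 min at room temperature.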
SARS PLpro yeast: inhibitors of SARS-CoV papain-like protease in yeast; Potency, µM (highest dose often 32.9 µM), usual class: activators; S. cerevisiae expressing SARS-CoV PLpro, growth rescue; AID 485353; actives 0.19% (n = 330,000); calls by dose curve; note: nearly all actives have a fitted effect of over 55% in size
Pf growth 48h: inhibits P. falciparum growth in the first generation, 48 h | P. falciparum luciferase growth in erythrocytes, 48 h | Potency, µM (highest dose often 28.7 µM), most hits filed as inhibitors | actives 5.9% (n = 310,000)
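A one-generation exposure of luciferase-tagged malaria parasites in RPMI 1640/Albumax erythrocyte culture, 37 C and 5% CO2. Inhibition is inferred from decreased luminescence after adding detection reagent.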
Large screens that a line does not name were inactive. Rows were chosen to be rich in hits. Some 9.4% of all compounds tested hit in one or more screens of this group. Unless noted, calls come from the whole dose curve; as a rule, active = well fitted curve in the direction sought with a large enough effect; inconclusive = small, poorly fitted or top-dose-only effect, or another doubt; inactive = no such curve, though single readings can be large; an effect the other way counts as inactive or inconclusive.

COc1cccc(NC(=O)/C=C/c2ccccc2[N+](=O)[O-])c1	Pf growth 96h inconclusive
COc1ccccc1-n1c(-c2ccccc2)c[n+]2c1CCc1ccccc1-2	Pf growth 96h inconclusive, Pf growth 48h inconclusive
Cc1ccc(NS(=O)(=O)c2ccc(Cl)c(C(=O)Nc3ccccc3-c3nc4ccccc4[nH]3)c2)cc1C	Pf growth 96h 12µM, Pf growth 48h 10µM
Cc1cc(CNC(=O)COc2ccc(F)cc2)c2ccccc2n1	none
CC(=O)N(C)c1ccc(N=Nc2c(C)[nH]n(-c3ccccc3)c2=O)cc1	Pf growth 96h 12µM, Pf growth 48h inconclusive
N#Cc1cc2c(nc1SCC(=O)Nc1ccc(Cl)cc1)C1CCN2CC1	SARS PLpro yeast inconclusive, Pf growth 48h 13µM
CCCC[C@@H]1C[C@H]1[C@@H](NC(=O)c1cccs1)c1ccc(Cl)cc1	Pf growth 96h 9.3µM, Pf growth 48h inconclusive
CCCCCCSc1ccc(-c2nc3ccc(Cl)cn3c2NCCCC)cc1OC	none (no result: Pf growth 96h, Pf growth 48h)
O=C(CCc1nnc(C2(c3ccc(Cl)cc3)CCC2)o1)NC1CC1	Pf growth 48h 10µM
CN(C)c1ccc(CNC(=O)CCc2ccc(S(=O)(=O)N3CCCCCC3)cc2)cc1	Pf growth 96h inconclusive, AMA1-RON2 inh inconclusive, Pf growth 48h 11.7µM
C[C@](N)(Cc1ccc(O)cc1)C(=O)O	none (no result: AMA1-RON2 inh, SARS PLpro yeast)
CCOC(=O)CSc1nnc(-c2ccc(S(=O)(=O)N3CCOCC3)cc2)n1-c1ccccc1	Pf growth 48h 7.4µM (no result: Pf growth 96h)
CCOC(=O)c1c(NC(=O)CN2C(=O)NC3(CCC(C)CC3)C2=O)sc(C)c1-c1ccc(C)cc1 (stereo not drawn)	AMA1-RON2 inh inconclusive
COCCCNC(=O)CCn1c(=O)c2ccccc2n(Cc2cccc([N+](=O)[O-])c2)c1=O	none
COc1ccc(-c2nc3c4c(ncn3n2)-c2ccccc2CC42CCCC2)cc1	none
CCN(CC)C(=O)Cn1cnc2c1c(=O)n(C)c(=O)n2C	none (no result: Pf growth 96h)
O=C1c2ccccc2C(O)N1CCN1CCOCC1 (stereo not drawn)	none
COc1ccc(N2CCN(S(=O)(=O)/C=C/c3ccccc3)CC2)cc1	none
CC(=O)c1c(C)[nH]c(C(=O)COc2cc(C)ccc2C(C)C)c1C	Pf growth 96h 4.7µM (no result: Pf growth 48h)
CN(c1ccccc1)S(=O)(=O)c1cccc(NC(=O)c2cccc(C#N)c2)c1	Pf growth 96h inconclusive, Pf growth 48h 13µM
CNCC(O)C(O)C(O)C(O)CO (stereo not drawn)	none
O=C(Nc1cnn(Cc2ccccc2)c1)c1nc2ncccn2n1	Pf growth 96h 2.6µM
Cc1ccc(CSc2ncn(-c3ccccc3)n2)cc1	Pf growth 96h inconclusive (no result: Pf growth 48h)
COc1ccc(S(=O)(=O)N2CCN(CC(=O)Nc3ccc(F)c(F)c3)CC2)cc1	Pf growth 96h inconclusive
COc1ccc(-n2nc(C(=O)NCC(=O)Nc3cc(Cl)c(OC)cc3OC)c3ccccc3c2=O)cc1	Pf growth 48h inconclusive
Nc1nonc1-c1noc(CCCCCN2C(=O)c3ccccc3C2=O)n1	Pf growth 96h 13µM
O=C(CSc1nc2ccccc2s1)N1N=C(c2cccs2)CC1c1ccc(F)cc1 (stereo not drawn)	Pf growth 96h inconclusive
CCCC(=O)NC(=S)Nc1ccccc1N1CCOCC1	Pf growth 96h 10µM
CC(C)CCn1nc(C(=O)Nc2nc3c(s2)CCCC3)c2ccccc2c1=O	Pf growth 96h inconclusive, Pf growth 48h 10µM
Cc1ccc(S(=O)(=O)NC(C)C(c2cccs2)N2CCN(C)CC2)cc1 (stereo not drawn)	Pf growth 96h 10µM
COc1cc(C(F)(F)F)nc2ccc(C#CCOC(=O)Nc3ccccc3)cc12	Pf growth 48h inconclusive
CC(C)C(NC(=O)CCNC(=O)c1ccccc1Cl)c1nc2ccccc2[nH]1 (stereo not drawn)	Pf growth 48h inconclusive
CC1CCCCN1CCNC(=O)C1CCN(S(=O)(=O)c2cccc3cccnc23)CC1 (stereo not drawn)	Pf growth 96h 4.7µM, Pf growth 48h inconclusive
Oc1ccccc1-c1nc(N2CCCC2)c2ccccc2n1	Pf growth 96h 4.15µM (no result: Pf growth 48h)
COc1ccc(/C=C/c2nc(C#N)c(NCCN(C)C)o2)cc1OC	none
CCOc1cc(CNC2CCCC2)c(Cl)cc1OCC(=O)Nc1ccccc1	Pf growth 48h 10µM
Oc1ccc(CNC2CCCCC2)cc1	Pf growth 48h 12µM (no result: Pf growth 96h)
O=S(=O)(c1ccccc1)N1CCN(Cc2cc3c(cc2Br)OCCO3)CC1	Pf growth 96h inconclusive, Pf growth 48h inconclusive
COc1ccc(C2=NC(C)(C)Cc3cc(OC)c(OC)cc32)cc1OC	Pf growth 96h inconclusive
CC(C)Cn1c(SCC(=O)O)nnc1-c1cccc(S(=O)(=O)N2CCOCC2)c1	none (no result: Pf growth 96h, Pf growth 48h)
O=C(O)CSc1nnc(COc2cccc3cccnc23)n1-c1ccc(Cl)cc1	none
CCN(CC(=O)Nc1c(F)cccc1F)C(=O)/C=C/c1ccc(C)o1	none
Cc1ccc(C(c2ccc(C)o2)c2cccc([N+](=O)[O-])c2O)o1	Pf growth 96h 4.7µM, AMA1-RON2 inh inconclusive, Pf growth 48h 7.4µM
COc1ccc(-n2nnnc2C(c2ccccc2OC(F)(F)F)N2CCC3(CC2)C(=O)NCN3c2ccccc2)cc1 (stereo not drawn)	none (no result: Pf growth 96h, SARS PLpro yeast, Pf growth 48h)
Nc1ncnc2c1ncn2[C@@H]1O[C@H](C(=O)N[C@H]2c3ccccc3C[C@H]2O)[C@@H](O)[C@H]1O	none (no result: Pf growth 96h, SARS PLpro yeast, Pf growth 48h)
O=C(Nc1cccc(S(=O)(=O)N2CCCCC2)c1)c1ccc2ccccc2n1	none
CC(=O)N(C1=C(N2CCOCC2)C(=O)c2ccccc2C1=O)c1ccc(C(=O)O)cc1	Pf growth 96h 0.41µM, Pf growth 48h 1µM
O=C(Nc1ccccc1)C1=C(c2ccccc2)S(=O)(=O)CCS1(=O)=O	Pf growth 96h inconclusive, Pf growth 48h 11.7µM
Cn1c(O)c(C=NCCN2CCOCC2)c(=O)n(C)c1=S	Pf growth 48h inconclusive
COc1cccc(-c2cc(N)nn2C(=O)Nc2ccc(Cl)cc2)c1	Pf growth 96h 12µM, Pf growth 48h inconclusive
Cc1ccc(NC(=S)N/N=C/c2cccn2Cc2ccccc2F)cc1	Pf growth 96h inconclusive, Pf growth 48h 9.3µM
O=C(CSc1cccc[n+]1[O-])c1cccs1	Pf growth 96h inconclusive
COc1cccc(N2CC(C(=O)Nc3nnc(SCC(=O)Nc4ccc(NC(C)=O)cc4)s3)CC2=O)c1 (stereo not drawn)	Pf growth 96h inconclusive
COc1ccc(OC)c(N(CC(=O)NC2CCCC2)S(=O)(=O)c2ccc(OC)c(OC)c2)c1	Pf growth 96h 5.9µM, Pf growth 48h inconclusive
c1ccc(Cn2cnc3ccccc32)cc1	Pf growth 96h 8.3µM
CCn1cc(CN2CCCC(C(=O)Nc3cccc(-n4cccn4)c3)C2)c(C)n1 (stereo not drawn)	Pf growth 96h 10.4µM
Cn1cnc2cc(NC(=O)COc3ccccc3)ccc21	none
COC(=O)C1=C(C(=O)OC)[C@@H]2N(C)c3ccc(OC)cc3[C@@]23C[C@@H](C(=O)OC)N(S(=O)(=O)c2ccc([N+](=O)[O-])cc2)C3=N1	Pf growth 96h 13.1µM, Pf growth 48h 7.38µM
COc1ccc(C(=O)NC(=S)Nc2cc(C)ccn2)cc1[N+](=O)[O-]	Pf growth 96h 4.7µM
CCOc1cc(N2CCOCC2)c(OCC)cc1NC(=O)CSc1ccccc1C(=O)O	Pf growth 96h 9.3µM, Pf growth 48h inconclusive
COc1ccc(-n2c(C)nnc2SCC(=O)NC2CC2)cc1	none
OC(C[n+]1ccccc1)c1ccccc1 (stereo not drawn)	Pf growth 96h 0.66µM, Pf growth 48h inconclusive
CC(C)c1ccc(S(=O)(=O)N2CCN(C(=O)CCNC(=O)Nc3ccccc3)CC2)cc1	Pf growth 96h inconclusive, Pf growth 48h 11.7µM
